We go through five molecules from PubChem BioAssay.

Experiment [1] is described as follows: yeast TOR pathway RPL19A-GFP modulators, primary screen, cell-based, S. cerevisiae, multiplex flow cytometry (AID 1862; in the data active = percent of DMSO control GFP below about 86%;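 note: lower values mimic rapamycin by blocking the RPL19A rise seen in DMSO cells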). Particulars: S. cerevisiae RPL19A-GFP strain, flow cytometry fluorescence, 3 h; at 10 µM; stronger effect = lower value. (In flow cytometry, cells or beads pass a laser one at a time.)
Experiment [2] is described as follows: modulators of MEP2-GFP levels in yeast, primary screen, S. cerevisiae, multiplex flow cytometry (AID 1867;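 active = GFP response, as percent of the DMSO control, above the screen-wide mean plus 3 SD, about 139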;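 note: median GFP channel fluorescence of barcode-gated MEP2-GFP cells measured by flow cytometry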). The following applies: S. cerevisiae MEP2-GFP strain, 3 h, at 10 µM, stronger effect = higher value, 100% means same as DMSO wells.
The nature of experiment [3]: modulators of CIT2-GFP expression in yeast, primary screen, S. cerevisiae, GFP fusion, multiplex flow cytometry (AID 1870;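 active = percent response above a set limit, the screen-wide mean plus 3 SD, cut at about 130% in these data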;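 note: barcoded CIT2-GFP strain pooled with four other GFP strains with rapamycin as positive control; median GFP fluorescence per well over plate mean of DMSO wells so 100% = DMSO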). The following applies: 3 h, at 10 µM, stronger effect = higher value.
Experiment [4] can be described thus: modulators of LAP4-GFP expression in yeast, primary screen, S. cerevisiae, multiplex flow cytometry (AID 1873). The following applies: 3 h, at 10 µM, stronger effect = higher value.
The nature of experiment [5]: modulators of AGP1-GFP expression in yeast TOR pathway, primary screen, cell-based, multiplex flow cytometry, S. cerevisiae (AID 1887;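 active = GFP signal above the screen-wide mean plus 3 SD, that is over about 124.5% of the solvent control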;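 note: AGP1-GFP fusion strain of S. cerevisiae within a five-strain barcoded multiplex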). The following applies: 3 h, at 10 µM, stronger effect = higher value.
Experiment [6] is described as follows: inhibitors of CD8+ T cell-vesicle binding, pilot screen, LFA-1/ICAM-1 modulator project, MLPCN validation set, flow cytometry (AID 2523;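 active = response below a set limit, under 55% cells CD8-positive and vesicle-bound, and CD8 cells' 90th-percentile brightness under 279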;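 for vesicle binding response: mean PE anti-B7-1 fluorescence of CD8+ cells relative to row control; 100% = QL9-loaded vesicles with DMSO vehicle in the same plate row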). Particulars: 2C mouse CD8+ T cells, at 7 µM, stronger effect = lower value; double positive events: measured here: CD8+/vesicle+ event percentage.
Experiment [7] addresses Integrin beta-1 (Homo sapiens) + Integrin alpha-4 (Homo sapiens) (UniProt P13612+P05556). Description: inhibition of HUTS-21 binding to VLA-4, pilot screen, VLA-4 allosteric modulator project, U937 cells, HUTS-21 mAb, flow cytometry, validation set (AID 2674;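 active = inhibition above 50%, about 3 SD of the validation set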;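 note: antibody binding induced by the VLA-4 ligand LDV present at three times its Kd; 0% = LDV ligand with antibody and no compound and 100% = antibody without LDV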). The following applies: HUTS-21 LIBS mAb binding, at 6.7 µM, stronger effect = higher value, binding induced by LDV ligand.
Experiment [8] in a line: superoxide lowering in aged yeast cells, pilot screen, validation compound set (AID 2706;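 active = superoxide response below 65% of plate, a cut near 3 SD across the whole screen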;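 note: yeast exposed to compound for one week at 30 degrees C before staining; 100% = mean of all compound wells on the same plate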). Particulars: S. cerevisiae aging, superoxide DHE fluorescence; at 10 µM; stronger effect = lower value.
Experiment [9] addresses Beta-adrenergic receptor kinase 1 (Homo sapiens) (UniProt P25098). Briefly: GRK2 binders displacing RNA aptamer, biochemical, validation, human GRK2, bead flow cytometry (AID 488806;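 active = aptamer binding inhibition above 30%, about 3 SD of noise from non-fluorescent compounds; inactive = inhibition at or below 30%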). The following applies: bead-bound GRK2, FAM-aptamer displacement, at 10 µM, stronger effect = higher value.
For experiment [10], the target named is Beta-2 adrenergic receptor (Homo sapiens) (UniProt P07550). Description: beta2AR agonists driving receptor internalization, pilot screen, cell-based, FAP fluorogen, flow cytometry, validation set (AID 504459;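 active = percent response above 42, roughly 3 SD of non-fluorescent test compounds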;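 note: agonist-driven loss of surface beta2AR via internalization measured by FAP dye flow cytometry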). The following applies: Am2.2-beta2AR cells, FAP surface receptor flow cytometry; at 10 µM; stronger effect = higher value.
The target of experiment [11] is AP-2 complex subunit beta (Homo sapiens) (UniProt P63010). Description: inhibitors of arrestin peptide binding to AP2, pilot screen, biochemical, validation set, GST-AP2 beads, flow cytometry (AID 504541;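 active = inhibition above 54%, about 3 SD of non-fluorescent compounds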;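 note: AP2 carries R879A mutation and is captured from E. coli lysate; bead-bound FITC arrestin peptide fluorescence measuring arrestin peptide binding to AP2; 0% = DMSO wells and 100% = excess unlabeled arrestin peptide control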). The following applies: FITC arrestin peptide, at 10 µM, stronger effect = higher value, AP2 beta2 appendage fragment, R879A mutant.
A short description of experiment [12]: yeast V-ATPase proton transport modulators, S. cerevisiae, pHLuorin, HTS validation (AID 504600; in the data active = response above about 15%;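 note: plate controls were DMSO for no effect and reference compound for full effect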). The following applies: S. cerevisiae pHLuorin cytosolic pH, at 10 µM, stronger effect = higher value.
The subject of experiment [13] is anti-desmoglein-3 scFv antibody binding to human DSG3. Briefly: inhibitors of anti-DSG3 scFv binding to DSG3, pilot screen, biochemical, validation compound set, bead-based, flow cytometry (AID 588368;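 active = binding below the plate cutoff, the plate median minus 3 SD, with a reading above zero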;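 note: signal is the median channel fluorescence of bead-bound GFP antibody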). The following applies: Protein G beads, DSG3-Fc, scFv-GFP binding, at 10 µM, stronger effect = lower value.
The nature of experiment [14]: inhibitors of fungal efflux pumps CDR1, CDR2, MDR1, pilot screen, validation compound set, multiplex, phenotypic (AID 588506;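 active = efflux inhibition above 0.42, the validation set average plus 4 SD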;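 note: Nile Red retained in cells so higher fluorescence means more efflux inhibition; 0 = negative control wells and 1 = enniatin B 25 µM full block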). The following applies: S. cerevisiae pump-expressing triplex, Nile Red efflux flow cytometry; at 10 µM; stronger effect = higher value; the pumps come from Candida albicans.
In experiment [15] the target is ATP-binding cassette sub-family B member 6 (Homo sapiens) (UniProt Q9NP58). Description: ABCB6 transporter inhibitors, pilot screen, K562-ABCB6 cells, flow cytometry, validation set (AID 588550;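 active = inhibition above the screen-wide mean plus 3 SD, about 51%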;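 note: 0% = DMSO wells and 100% = benzethonium chloride 70 µM positive control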). Particulars: K562-ABCB6 porphyrin accumulation, 1 h, at 10 µM, stronger effect = higher value.
Experiment [16] can be described thus: promoters of myeloid differentiation in arrested cells, primary screen, cell-based, GFP/MAC1 double positive, flow cytometry, validation set (AID 588685;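 active = differentiation response of at least 50%, scaled between solvent and reference control, from cells with both markers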;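 note: compound exposure lasts four days before antibody staining and flow analysis; 0% = DMSO wells and 100% = 5 µM fulvestrant positive control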). Particulars: ER-HoxA9 marrow cells, stronger effect = higher value, normalized: vehicle 0, fulvestrant 100.

Records with an inconclusive call do not appear. Active and inactive are the calls of the source.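 Rule for the calls, unless noted: active = GFP signal, as percent of the solvent control, above the screen mean plus 3 SD, about 149; inconclusive = no reading because the compound's own fluorescence upset strain identification; inactive = the rest.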

Sequence of ATP-binding cassette sub-family B member 6 (Homo sapiens) (Q9NP58 whole entry, looked up): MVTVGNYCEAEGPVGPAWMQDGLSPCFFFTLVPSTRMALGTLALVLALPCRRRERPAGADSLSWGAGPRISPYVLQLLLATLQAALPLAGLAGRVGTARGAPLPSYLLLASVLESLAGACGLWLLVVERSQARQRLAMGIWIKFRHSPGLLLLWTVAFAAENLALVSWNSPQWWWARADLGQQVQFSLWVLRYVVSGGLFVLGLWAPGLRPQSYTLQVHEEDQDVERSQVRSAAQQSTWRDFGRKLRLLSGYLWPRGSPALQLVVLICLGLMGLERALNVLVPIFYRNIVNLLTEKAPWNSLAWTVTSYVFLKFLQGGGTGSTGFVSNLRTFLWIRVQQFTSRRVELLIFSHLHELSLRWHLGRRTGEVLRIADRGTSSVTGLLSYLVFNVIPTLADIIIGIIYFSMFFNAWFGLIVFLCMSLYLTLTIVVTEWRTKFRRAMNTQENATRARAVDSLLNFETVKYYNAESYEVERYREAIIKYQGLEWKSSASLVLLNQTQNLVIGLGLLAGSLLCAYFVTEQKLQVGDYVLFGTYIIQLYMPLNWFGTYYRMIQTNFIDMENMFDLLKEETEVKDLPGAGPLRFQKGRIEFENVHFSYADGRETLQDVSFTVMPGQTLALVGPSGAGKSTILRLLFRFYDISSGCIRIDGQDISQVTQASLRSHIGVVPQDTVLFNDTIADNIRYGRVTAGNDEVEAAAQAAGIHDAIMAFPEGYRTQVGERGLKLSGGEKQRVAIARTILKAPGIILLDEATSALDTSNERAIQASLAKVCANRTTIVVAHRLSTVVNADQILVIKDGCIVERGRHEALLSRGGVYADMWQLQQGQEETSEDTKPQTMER
Sequence of AP-2 complex subunit beta (Homo sapiens) (P63010 whole entry, looked up, the tested form may be a part, one chain of several): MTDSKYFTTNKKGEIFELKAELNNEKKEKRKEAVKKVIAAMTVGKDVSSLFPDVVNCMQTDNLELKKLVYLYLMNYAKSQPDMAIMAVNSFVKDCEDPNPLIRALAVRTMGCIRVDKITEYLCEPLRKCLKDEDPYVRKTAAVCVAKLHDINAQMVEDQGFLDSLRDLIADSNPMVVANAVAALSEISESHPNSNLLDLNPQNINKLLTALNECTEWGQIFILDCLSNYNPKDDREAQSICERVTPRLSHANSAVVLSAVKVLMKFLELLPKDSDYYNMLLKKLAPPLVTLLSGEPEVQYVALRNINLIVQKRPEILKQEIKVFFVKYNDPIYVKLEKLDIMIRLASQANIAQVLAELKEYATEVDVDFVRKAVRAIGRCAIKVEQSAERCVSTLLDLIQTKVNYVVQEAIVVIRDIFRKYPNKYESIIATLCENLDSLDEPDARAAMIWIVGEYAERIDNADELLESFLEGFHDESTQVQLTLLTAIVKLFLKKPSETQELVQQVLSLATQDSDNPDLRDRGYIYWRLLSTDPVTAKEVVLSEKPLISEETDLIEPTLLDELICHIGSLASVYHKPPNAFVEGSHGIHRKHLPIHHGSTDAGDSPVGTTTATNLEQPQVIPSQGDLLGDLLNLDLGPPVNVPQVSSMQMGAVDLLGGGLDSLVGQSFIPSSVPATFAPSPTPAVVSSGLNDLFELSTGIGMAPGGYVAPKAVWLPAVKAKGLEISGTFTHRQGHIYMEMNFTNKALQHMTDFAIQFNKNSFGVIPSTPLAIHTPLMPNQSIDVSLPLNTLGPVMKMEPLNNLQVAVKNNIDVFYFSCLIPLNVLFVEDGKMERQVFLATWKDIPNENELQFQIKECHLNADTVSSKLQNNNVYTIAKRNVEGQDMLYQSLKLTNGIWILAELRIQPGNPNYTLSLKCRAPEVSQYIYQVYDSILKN
Sequence of Integrin beta-1 (Homo sapiens) + Integrin alpha-4 (Homo sapiens) (P05556 whole entry, looked up): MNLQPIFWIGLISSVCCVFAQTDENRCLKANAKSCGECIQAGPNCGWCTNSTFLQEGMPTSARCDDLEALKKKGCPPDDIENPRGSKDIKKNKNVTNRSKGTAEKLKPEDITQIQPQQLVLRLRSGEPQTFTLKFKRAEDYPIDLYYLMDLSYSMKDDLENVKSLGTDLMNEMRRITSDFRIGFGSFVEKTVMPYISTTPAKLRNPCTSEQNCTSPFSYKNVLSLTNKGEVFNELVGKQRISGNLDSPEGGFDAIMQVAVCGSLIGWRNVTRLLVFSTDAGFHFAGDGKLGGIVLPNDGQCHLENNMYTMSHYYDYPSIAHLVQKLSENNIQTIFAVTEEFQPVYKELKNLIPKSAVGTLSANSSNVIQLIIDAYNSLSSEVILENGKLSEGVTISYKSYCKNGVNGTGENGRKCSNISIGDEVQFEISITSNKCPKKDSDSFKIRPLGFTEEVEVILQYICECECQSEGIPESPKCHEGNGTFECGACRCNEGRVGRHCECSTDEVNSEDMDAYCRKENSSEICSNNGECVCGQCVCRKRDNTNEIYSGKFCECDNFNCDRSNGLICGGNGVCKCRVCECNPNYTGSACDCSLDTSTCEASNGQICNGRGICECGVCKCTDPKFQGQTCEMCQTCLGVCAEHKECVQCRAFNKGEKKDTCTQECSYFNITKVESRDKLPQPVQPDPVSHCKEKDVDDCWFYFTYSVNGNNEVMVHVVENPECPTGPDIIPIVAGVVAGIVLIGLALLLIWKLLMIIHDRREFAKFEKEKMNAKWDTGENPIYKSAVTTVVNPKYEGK
Sequence of Integrin beta-1 (Homo sapiens) + Integrin alpha-4 (Homo sapiens) (P13612 whole entry, looked up): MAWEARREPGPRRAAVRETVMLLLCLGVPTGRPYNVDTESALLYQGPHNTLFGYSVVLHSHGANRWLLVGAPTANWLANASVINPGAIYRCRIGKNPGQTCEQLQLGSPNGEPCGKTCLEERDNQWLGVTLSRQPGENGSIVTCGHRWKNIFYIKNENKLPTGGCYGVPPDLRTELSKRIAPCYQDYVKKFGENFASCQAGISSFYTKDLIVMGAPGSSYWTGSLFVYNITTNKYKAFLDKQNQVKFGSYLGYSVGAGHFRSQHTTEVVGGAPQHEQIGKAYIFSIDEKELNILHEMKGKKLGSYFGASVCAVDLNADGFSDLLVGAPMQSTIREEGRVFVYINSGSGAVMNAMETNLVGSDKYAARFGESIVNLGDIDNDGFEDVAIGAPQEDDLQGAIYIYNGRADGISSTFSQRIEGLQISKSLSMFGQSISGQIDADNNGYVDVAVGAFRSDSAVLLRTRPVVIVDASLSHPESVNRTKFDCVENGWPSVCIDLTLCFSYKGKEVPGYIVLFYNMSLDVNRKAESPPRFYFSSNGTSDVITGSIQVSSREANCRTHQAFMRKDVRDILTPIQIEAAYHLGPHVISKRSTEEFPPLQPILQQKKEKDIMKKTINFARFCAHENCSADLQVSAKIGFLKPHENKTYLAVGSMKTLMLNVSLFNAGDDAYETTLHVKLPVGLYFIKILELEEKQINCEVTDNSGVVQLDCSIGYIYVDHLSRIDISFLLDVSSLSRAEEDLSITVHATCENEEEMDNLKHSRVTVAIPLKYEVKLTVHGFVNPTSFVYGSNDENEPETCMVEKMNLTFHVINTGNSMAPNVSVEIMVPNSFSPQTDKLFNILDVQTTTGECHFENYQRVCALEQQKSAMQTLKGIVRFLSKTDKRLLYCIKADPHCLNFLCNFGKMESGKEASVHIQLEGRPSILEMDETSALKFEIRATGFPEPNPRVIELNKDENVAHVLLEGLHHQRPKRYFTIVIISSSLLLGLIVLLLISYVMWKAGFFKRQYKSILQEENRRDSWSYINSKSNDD
Sequence of Beta-adrenergic receptor kinase 1 (Homo sapiens) (P25098 whole entry, looked up): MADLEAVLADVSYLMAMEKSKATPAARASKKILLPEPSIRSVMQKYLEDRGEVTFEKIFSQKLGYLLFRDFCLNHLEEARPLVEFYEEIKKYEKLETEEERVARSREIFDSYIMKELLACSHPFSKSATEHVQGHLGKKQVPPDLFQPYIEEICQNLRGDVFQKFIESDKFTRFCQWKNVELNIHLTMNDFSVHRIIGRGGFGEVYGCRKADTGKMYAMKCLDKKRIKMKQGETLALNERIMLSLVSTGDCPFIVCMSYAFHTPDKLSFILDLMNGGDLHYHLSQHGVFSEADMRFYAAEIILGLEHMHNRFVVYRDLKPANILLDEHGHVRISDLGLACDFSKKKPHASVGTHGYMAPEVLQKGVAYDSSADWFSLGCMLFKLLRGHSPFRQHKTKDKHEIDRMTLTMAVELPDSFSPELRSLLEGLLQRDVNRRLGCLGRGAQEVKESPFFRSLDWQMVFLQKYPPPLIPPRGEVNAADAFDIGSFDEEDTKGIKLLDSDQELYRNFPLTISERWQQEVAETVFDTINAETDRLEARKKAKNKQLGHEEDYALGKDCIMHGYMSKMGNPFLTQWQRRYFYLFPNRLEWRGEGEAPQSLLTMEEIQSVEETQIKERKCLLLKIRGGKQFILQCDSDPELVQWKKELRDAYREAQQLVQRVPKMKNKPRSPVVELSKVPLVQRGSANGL
Sequence of Beta-2 adrenergic receptor (Homo sapiens) (P07550 whole entry, looked up): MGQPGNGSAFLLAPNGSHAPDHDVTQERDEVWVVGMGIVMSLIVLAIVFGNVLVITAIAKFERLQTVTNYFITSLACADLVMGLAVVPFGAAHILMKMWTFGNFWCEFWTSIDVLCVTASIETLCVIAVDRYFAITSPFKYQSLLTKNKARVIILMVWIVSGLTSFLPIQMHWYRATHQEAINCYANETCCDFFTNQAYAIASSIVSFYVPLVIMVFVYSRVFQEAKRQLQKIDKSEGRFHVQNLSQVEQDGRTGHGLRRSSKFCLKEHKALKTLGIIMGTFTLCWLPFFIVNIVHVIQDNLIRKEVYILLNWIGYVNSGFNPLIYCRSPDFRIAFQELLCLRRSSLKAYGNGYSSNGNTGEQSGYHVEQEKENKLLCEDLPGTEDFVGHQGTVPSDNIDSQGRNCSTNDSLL

The inhibition is the change of the read-out against control, counted positive when it falls. For `C[N+](C)(C)CCCC(=O)c1ccc2c(c1)OCO2`, the percent of DMSO control GFP in experiment [1] is 94.4% (inactive). Besides, the GFP response vs DMSO was 111% (inactive) in experiment [2] and 107% (inactive) in experiment [4]. Further, the percent response of DMSO control in experiment [3] was 96.7% (inactive). In [5], the GFP response, % of DMSO was 97.7% (inactive). In addition, in experiment [6], the double positive events amounted to 59.8%. In experiment [6], the vesicle binding response is 135% (inactive). In addition, the results for the inhibition in [7], in experiment [11] and in experiment [15] were -22.3% (inactive), -2.19% (inactive) and 8% (inactive), respectively. The superoxide response (% of plate) in experiment [8] was 104% (inactive). For the same molecule, the aptamer binding inhibition in experiment [9] is 0% (inactive). Moreover, the values for the response in experiment [10] and in experiment [12] were -0.41% (inactive) and 0.48% (inactive), respectively. For the same molecule, the binding (% of control) in [13] was 101% (inactive). In addition, the efflux inhibition (fraction of control) in experiment [14] is -0.03 (inactive). Moreover, in experiment [16], the differentiation response is -12% (inactive).
For the molecule `CCCC(=O)O[C@]1(C(=O)CCl)[C@@H](C)C[C@H]2[C@@H]3CCC4=CC(=O)C=C[C@]4(C)[C@@]3(F)C(=O)C[C@@]21C`, in experiment [1], the percent of DMSO control GFP was 93.7% (inactive). Besides, the GFP response vs DMSO is 134% (inactive) in [2] and 85.8% (inactive) in experiment [4]. For the same molecule, the percent response of DMSO control in [3] is 111% (inactive). The GFP response, % of DMSO in experiment [5] was 87.3% (inactive). In [6], this molecule returned a double positive events of 65.1%. In addition, in experiment [6], the vesicle binding response is 147% (inactive). Moreover, the values for the inhibition in [7], in experiment [11] and in experiment [15] were 1.61% (inactive), 11.3% (inactive) and 8% (inactive), respectively. In addition, in experiment [8], the superoxide response (% of plate) is 98.4% (inactive). For the same molecule, the aptamer binding inhibition in [9] was 3% (inactive). Moreover, the figures for the response in [10] and in experiment [12] were -4.94% (inactive) and -7.84% (inactive), respectively. Besides, in [13], the binding (% of control) was 94.1% (inactive). Also, the efflux inhibition (fraction of control) in experiment [14] is 0.23 (inactive). Moreover, the differentiation response in experiment [16] is 0% (inactive).
Consider `NS(=O)(=O)c1ccc(CCNC(=O)C2CCCN2C(=O)OCc2ccccc2)cc1` (stereo not given), for which, in experiment [1], the percent of DMSO control GFP is 97.2% (inactive). Besides, the GFP response vs DMSO in experiment [2] was 109% (inactive); in [4], 77.6% (inactive). Besides, the percent response of DMSO control in [3] was 112% (inactive). Further, the GFP response, % of DMSO in [5] is 103% (inactive). Moreover, the double positive events in [6] turned out to be 52.2%. Also, in experiment [6], the vesicle binding response is 214% (inactive). For the same molecule, the inhibition was 1.61% (inactive) in experiment [7], -5.77% (inactive) in experiment [11] and 11% (inactive) in [15]. The superoxide response (% of plate) in [8] is 110% (inactive). The aptamer binding inhibition in [9] is -8% (inactive). In addition, the values for the response in experiment [10] and in experiment [12] were -16.9% (inactive) and 2.16% (inactive), respectively. Moreover, the binding (% of control) in experiment [13] was 104% (inactive). Further, in [14], the efflux inhibition (fraction of control) is 0.19 (inactive). Besides, the differentiation response in [16] was 3.28% (inactive).
Consider `Cc1ccccc1NC(=O)c1c(C)cc(=O)oc1C`, for which the percent of DMSO control GFP in [1] is 106% (inactive). In addition, the GFP response vs DMSO was 101% (inactive) in experiment [2] and 84.8% (inactive) in experiment [4]. The percent response of DMSO control in [3] is 113% (inactive). Further, the GFP response, % of DMSO in experiment [5] is 99.2% (inactive). The molecule further registered a double positive events in [6] of 67.4%. In addition, the vesicle binding response in experiment [6] was 771% (inactive). Moreover, the inhibition in experiment [7] was 5.77% (inactive); in experiment [11] it was -11.4% (inactive); in [15], -3% (inactive). Further, the superoxide response (% of plate) in [8] is 83.4% (inactive). In addition, in experiment [9], the aptamer binding inhibition was 4% (inactive). Further, the figures for the response in experiment [10] and in [12] were -4.18% (inactive) and 1.91% (inactive), respectively. In addition, the binding (% of control) in experiment [13] is 92.7% (inactive). The efflux inhibition (fraction of control) in [14] was -0.2 (inactive). For the same molecule, in experiment [16], the differentiation response was -1.71% (inactive).
Consider `CCN(CC)CCCNC(=O)C1c2ccccc2Oc2ccccc21`, for which the percent of DMSO control GFP in [1] was 100% (inactive). The GFP response vs DMSO in [2] was 95.1% (inactive); in experiment [4], 89.4% (inactive). The percent response of DMSO control in [3] is 95.4% (inactive). In addition, in experiment [5], the GFP response, % of DMSO was 97.2% (inactive). Further, the double positive events in experiment [6] was 64.1%. The vesicle binding response in [6] is 1360% (inactive). Moreover, the results for the inhibition in [7], in experiment [11] and in experiment [15] were 13% (inactive), 17% (inactive) and -2% (inactive), respectively. The superoxide response (% of plate) in [8] was 101% (inactive). For the same molecule, the aptamer binding inhibition in experiment [9] was 2% (inactive). The response in [10] is 2.25% (inactive); in experiment [12], -0.98% (inactive). Moreover, in experiment [13], the binding (% of control) is 101% (inactive). Moreover, in experiment [14], the efflux inhibition (fraction of control) is 0.49 (active). Moreover, the differentiation response in experiment [16] is 26.6% (inactive).
